# Screening results from PubChem.
# An excerpt weighted towards active compounds, which were near 10% of everything screened.
# IMPase cell inh: qHTS Assay for Identifying the Cell-Membrane Permeable IMPase Inhibitors; 120,000 tested, under 10 active; CHO-M1 cells, IP1 accumulation, HTRF TR-FRET ratio; inhibition (IP1 accumulation), % at 46.1 µM; active means well fitted curve in the direction sought with a large enough effect in the signal ratio, not every such curve was filed as active; inconclusive means small, poorly fitted or top-dose-only effect, or a change in a side signal; inactive means no such curve, though single readings can be large or run the other way; the % refers to the signal ratio;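 further: cells stimulated with carbachol in lithium chloride buffer; plate controls were DMSO basal wells for no effect and reference inhibitor wells for full effect; higher means more IMPase inhibition seen as more IP1 and lower FRET ratio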
#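 CHO-M1 cells (CHO stably expressing M1 receptor), compound up to 46 uM final, stimulated with carbachol (50 uM as added) in buffer with 50mM LiCl, pH 7.4, 30 min at 37C. Cytosolic IP1 read by TR-FRET; AC50 from Hill fits.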
# ALDH1A1 inh: qHTS Assay for Inhibitors of Aldehyde Dehydrogenase 1 (ALDH1A1). Purified ALDH1A1, NADH fluorescence, propionaldehyde substrate. Potency, µM (doses to about 75.3 µM), for the others: top-dose activity, negative = inhibition, actives largely listed as inhibitors. 7.3% of 220,000 active. AID 1030, 2008;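 further: potency means the concentration at half of the fitted maximal effect; plate controls were no enzyme wells and a reference inhibitor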
# Target sequence (P00352 whole entry, looked up): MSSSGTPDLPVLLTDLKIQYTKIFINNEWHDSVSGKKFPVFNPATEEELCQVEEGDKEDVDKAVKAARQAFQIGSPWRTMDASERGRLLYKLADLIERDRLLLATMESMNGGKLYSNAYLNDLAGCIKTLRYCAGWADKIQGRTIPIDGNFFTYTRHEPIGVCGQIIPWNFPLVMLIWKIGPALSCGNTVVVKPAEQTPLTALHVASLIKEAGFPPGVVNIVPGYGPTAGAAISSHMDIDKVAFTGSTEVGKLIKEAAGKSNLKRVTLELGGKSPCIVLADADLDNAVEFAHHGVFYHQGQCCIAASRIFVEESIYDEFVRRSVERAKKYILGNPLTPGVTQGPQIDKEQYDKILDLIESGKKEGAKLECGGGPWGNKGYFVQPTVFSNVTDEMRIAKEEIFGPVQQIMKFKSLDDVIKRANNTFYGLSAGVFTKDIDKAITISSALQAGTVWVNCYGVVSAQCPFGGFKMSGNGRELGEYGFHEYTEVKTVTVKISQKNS
# PNC assembly inh: High Content Assay for Compounds that inhibit the Assembly of the Perinucleolar Compartment; PC3M PTB-GFP, PNC prevalence imaging, 16 h; active compounds read low; activity change (PNC), negative = inhibition, % at 10 µM; 3.1% of 140,000 active; AID 2417, 2010;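 active means readout at or below -70, meaning at least 70% loss of cells showing the perinucleolar compartment, a nuclear body marking cancer cells; inconclusive means readout between -30 and a set limit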;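 further: plate controls were DMSO wells for no effect and camptothecin positive control wells for full effect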
#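 PC3M cells stably expressing PTB-GFP, 750–1000 cells/well, treated 16 h at 37 °C with compound (23 nl of library stock), in duplicate. After paraformaldehyde fixation and Hoechst stain, imaged at 20x; PNC prevalence scored by image analysis.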
# LMNA splice mod: qHTS Assay for Modulators of Lamin A Splicing; HeLa LMNA splicing GFP/RFP minigene ratio, 48 h; Potency, µM (highest dose often 46.1 µM), without a hit: at the highest dose ratio change, negative = inhibition, most hits filed as inhibitors; 0.01% of 200,000 active; AID 1487, 2009; active means well fitted inhibition curve with a large enough effect in the signal ratio, with a control signal flat, not every such curve was filed as active; inconclusive means small, poorly fitted or top-dose-only effect, or effect the other way, or a change in a side signal; the % refers to the signal ratio; further: potency means the concentration at half of the fitted maximal effect
#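 S3 HeLa cells stably expressing lamin A-EGFP splicing minigene plus DsRed2, 600 cells/well, 48 h compound exposure at 37C. Laser-scanning cytometry; analysed as GFP (500-530 nm)/RFP (575-640 nm) total intensity ratio; 0.5% DMSO vehicle.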
# Luc counter: Counterscreen for Luciferase (Kinase-Glo TM) Inhibition; Luciferin 4-monooxygenase (Photuris pensylvanica), Q27757; Kinase-Glo luciferase, ATP luminescence, 8 min; Potency, µM (series often up to 38.3 µM), without a hit: top-dose activity change, negative = inhibition, usual class: inhibitors; 0.28% of 200,000 active; AID 1379, 2008; active means well fitted inhibition curve with a large enough effect; inconclusive means small, poorly fitted or top-dose-only effect; further: potency means the concentration at half of the fitted maximal effect; nearly all actives have a fitted effect of over 60% in size
#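 Kinase-Glo luciferase light output from ATP and luciferin was measured with 10 uM ATP, within the enzyme's linear range. Buffer: 50 mM imidazole pH 7.2, 50 mM KCl, 7 mM MgCl2, 0.01% Tween 20, 0.05% BSA; luminescence read after 8 min at ambient temperature.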
# HPGD inh: qHTS Assay for Inhibitors of HPGD (15-Hydroxyprostaglandin Dehydrogenase). 15-hydroxyprostaglandin dehydrogenase [NAD(+)] (Homo sapiens), P15428. purified HPGD, NADH fluorescence kinetic, PGE2 substrate. 4.3% of 150,000 active. Potency, µM, for inactives: at the top dose activity change, negative = inhibition, actives largely listed as inhibitors. AID 894, 2007; further: potency means the concentration at half of the fitted maximal effect
# Target sequence (P15428 whole entry, looked up): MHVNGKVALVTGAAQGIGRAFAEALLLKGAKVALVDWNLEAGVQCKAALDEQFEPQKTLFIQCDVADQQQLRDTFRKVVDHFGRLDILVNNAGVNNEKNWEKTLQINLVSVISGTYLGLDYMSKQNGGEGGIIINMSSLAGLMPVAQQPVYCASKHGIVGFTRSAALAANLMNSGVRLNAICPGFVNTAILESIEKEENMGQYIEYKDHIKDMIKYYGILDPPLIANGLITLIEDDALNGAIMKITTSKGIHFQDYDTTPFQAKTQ
#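 20 nM HPGD preincubated 15 min at room temperature with compound in 50 mM Tris-HCl pH 8, 0.01% Tween 20. Started with 1 mM NAD+ and 30 uM prostaglandin E2; NADH fluorescence (360/450 nm) read 5 times over 30-s intervals, last minus first.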
# * hit, by the source's call; ? = inconclusive; / = not tested or not shown; [ ] = remark or other dose. Unless noted, the call rests on the fitted dose curve; in most records, active means well fitted inhibition curve with a large enough effect (not every such curve was filed as active); inconclusive means small, poorly fitted or top-dose-only effect, or another doubt; inactive means no such curve, though single readings can be large or run the other way. Unless noted, on the % scale 0 is the no-effect control and ±100 the full control effect.
SMILES,IMPase cell inh,ALDH1A1 inh,PNC assembly inh,LMNA splice mod,Luc counter,HPGD inh
O=C(CCCC(=O)N1CCc2ccccc21)N1CCc2ccccc21,0.6,9.7%,3.7,3.0%,12.6%,-8.0%
COc1cccc(C(=O)Nc2cccc(C(=O)OCc3cc(=O)n4c5c(sc4n3)CCCC5)c2)c1,/,/,/,-3.2%[46 µM],/,/
COc1ccc(OC)c(NC(=O)CN2C(=O)C3(OCCCO3)c3ccccc32)c1,5.1,?,44.3,3.7%,-1.7%,-0.3%
N#CCCn1c(=O)c(-c2cccs2)nc2cnc(OCc3ccccc3)nc21,/,?,/,/,-0.4%,?
Fc1ccc(Nc2ccnc(-c3ccc4c(c3)OCO4)n2)cc1,/,-5.5%,/,?,/,/
CCOC(=O)CN1C(=O)C(=O)c2cccc(C)c21,0.4,0.0251µM*,?,-15.4%,-1.5%,-14.7%
CNc1ncnc2c1ncn2[C@H]1C[C@@H](OP(=O)(O)O)[C@H](COP(=O)(O)O)O1,-1.9,/,/,/,/,/
C=CCN1C(=O)N/C(=C/c2ccc(C)o2)C1=O,/,7.94µM*,?,-14.1%,0.7%,-18.9%
Cc1[nH]c2ccccc2c1C1N2CC3(C)CN1CC(C)(C2)C3=O (centres undefined),-2.2,/,/,/,/,/
CC1(C)CC(=O)C(CC2=C(O)CC(C)(C)CC2=O)=C(O)C1,7.7,8.91µM*,?,-1.0%,-4.4%,-11.6%
COc1ccc(Cc2nnc(-c3cccc(C)c3)o2)cc1OC,13.8,-6.7%,20.4,?,2.8%,17.8µM*
Cc1ccc(C)c(NS(=O)(=O)c2ccc(NC(=O)c3ccco3)cc2)c1,-1.5,-0.5%,-100.0*,?,3.0%,-7.0%
CCn1c(=O)cc(SCC(=O)NCc2ccco2)c2ccccc21,-7.7,?,-4.7,?,-2.7%,?
Cc1cccc(-n2c(CNC(=O)c3ccc(S(=O)(=O)N(C)C)cc3)nnc2SCC(=O)Nc2ccc(F)cc2)c1,/,0.447µM*,?,2.1%,1.0%,-13.5%
COc1cccc(C(=O)N(Cc2ccc(N(C)C)cc2)C2CCS(=O)(=O)C2)c1 (centres undefined),10.2,14.1µM*,-15.3,4.1%,0.0%,-6.6%
CC(C)n1cc(/C=N/NC(=O)COc2cccc3cccnc23)c2ccccc21,9.3,?,-13.2,?,/,/
COc1ccc(-n2nc3c(c2NC(=O)C24CC5CC(CC(C5)C2)C4)CS(=O)C3)cc1 (centres undefined),5.5,2.82µM*,-24.7,-6.2%,0.5%,-3.0%
COCC(C)n1c(C)cc(C(=O)COC(=O)c2ccc(N3CCCC3=O)cc2)c1C (centres undefined),4.6,25.1µM*,-19.8,7.8%,19.0%,-13.1%
C=C1C(CCl)(CCl)C2(Cl)C(Cl)C(Cl)C1(Cl)C2(Cl)Cl (centres undefined),/,14.1µM*,/,/,/,-19.4%
CCOC(=O)/C(C#N)=C/c1ccc(-c2ccc(C)cc2)o1,-1.8,/,/,/,/,/
CN1CCN(C(=O)c2ccc(C(F)(F)F)cc2)CC1,/,8.8%,/,-12.7%[46 µM],-1.6%,/
O=C(NCc1ccccc1)N[C@@H](Cc1ccccc1)C(=O)O,-9.0,14.4%,?,-11.0%,0.4%,-6.3%
COC(=O)C1=C(C)NC(=O)/C1=C\c1cc(C)n(-c2cc(C)cc(C)c2)c1C,1.6,-12.8%,14.3,-1.3%,16.6%,-6.2%
COc1ccc(O[C@H]2C=C[C@@H](c3ccccc3)O[C@H]2COC(=O)CC/C(C)=N\O[C@@H](C)c2cn([C@H]3COC[C@H]3O)nn2)cc1,/,-2.9%[13.5 µM],/,/,/,/
COCc1cc(=O)[nH]c(SCCS(=O)(=O)c2ccc(C)cc2)n1,/,0.794µM*,/,/,/,/
SMILES,IMPase cell inh,ALDH1A1 inh,PNC assembly inh,LMNA splice mod,Luc counter,HPGD inh
CCC12CN3CC(CC)(CN(C1)C3c1c[nH]c3ccccc13)C2=O (centres undefined),/,/,/,-11.9%[46 µM],/,/
COC(=O)C1=C(O)/C(=C\c2cc(C)n(-c3ccccc3C)c2C)N=C1C,11.7,?,?,-8.8%,-8.4%,-20.1%
O=C(Cn1cnc2c(nnn2Cc2ccccc2F)c1=O)NCc1ccco1,0.4,-1.8%,29.6,16.1%,0.1%,31.6µM*
Cc1nc(N2CCC(C)CC2)c2c(C)c(C(=O)Nc3ccc(C)c(F)c3)sc2n1,/,18.4%,/,/,2.0%,/
NC(N)=N/N=C/c1cc([N+](=O)[O-])ccc1O,1.2,?,-115.1*,-3.5%,4.0%,-13.4%
COc1ccc(Oc2ncc3nc(CCc4ccccc4)c(=O)n(C)c3n2)cc1,/,?,/,/,-1.3%,-5.3%
O=C(CSc1n[nH]c(-c2ccccc2)n1)NC(=O)NCc1ccco1,-10.5,-5.5%,37.9,11.5%,8.3%,14.1µM*
CC(=O)c1c(COC(=O)c2ccccc2)nc2ccccc2[n+]1[O-],7.1,?,17.5,-4.9%,-2.0%,14.1µM*
COc1ccc(C(=O)CCN(C)C)c2ccccc12,/,0.0282µM*,/,/,-5.2%[7.66 µM],-28.6%
CCN(CC)c1ccc(/C=C/C(=O)c2ccc(Br)cc2)cc1,-2.9,?,?,-24.2%,2.2%,-3.7%
COc1ccc(NC(=O)Cc2ccc(C)cc2)c([N+](=O)[O-])c1,/,-5.6%,19.7,?,-0.2%,-2.6%
O=C(CSCc1ccccc1)Nc1ccc(F)cc1F,/,23.8µM*,/,/,1.2%,/
CS(=O)(=O)N(CC(=O)N1CCCCCC1)Cc1ccc(Cl)cc1,0.3,?,-107.0*,-3.0%,19.3%,-2.3%
CN1CCN(C(=O)c2ccc(C(C)(C)C)cc2)CC1,4.1,-7.7%,31.4,-4.3%,-1.3%,11.2µM*
CCCCC(=O)N(Cc1nc2sc(C)c(C)c2c(=O)[nH]1)C1CCCC1,/,?,/,/,-0.9%,/
Cc1cc(C(=O)NCc2ccccc2Cl)c2c(C)nn(-c3ccccc3)c2n1,/,/,/,5.8%[46 µM],/,/
COC(=O)CSc1nc2ccc(NC(=O)CSc3nnnn3Cc3ccccc3)cc2s1,-7.3,4.47µM*,?,-3.1%,-2.3%,?
O=c1n(Cc2cc3c(cc2Cl)OCO3)c(=O)n2n1CC[C@H]1/C(=N\OCc3ccccc3)[C@H]3O[C@@H]3[C@@H](O)[C@@H]12,/,-9.8%[13.5 µM],/,/,/,/
CCCOc1ccc(N2C(=O)CC(N3CCN(c4ccccc4F)CC3)C2=O)cc1 (centres undefined),27.5,?,21.1,1.9%,0.9%,-4.9%
COc1ccc(NC(=S)Nn2cnnc2)cc1OC,/,3.98µM*,/,14.2%[46 µM],0.9%,/
